PubChem BioAssay (NCI)
About 83,000 compounds went through this panel and 20% of them were active in at least one assay; those are over-represented in the sample as a whole.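 Growth was measured after 48 h exposure to one concentration of compound in 96-well plates. Values under 10 count as active.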 Values without a mark were called inactive. Activity calls are given as the source filed them.

What follows are compounds tested on HL-60(TB) leukemia (assay: NCI-60 one-dose screen, 48 h (100 = growth as untreated, 0 = no growth, -100 = all killed)). Settings: 10 µM unless noted.

Row | SMILES | growth
1 | Cn1ccnc1C(=O)/C=C/c1ccc(NC(=O)Nc2ccc(F)cc2)cc1 | 7.58% (active)
2 | COc1cc(CNC(=O)/C=C/c2ccccc2)ccc1OCC(=O)NO | 121%
3 | COC[C@@]1(C)CC[C@]2(C)CC[C@]3(C)C(=CC[C@@H]4[C@@]5(C)CCCNC(C)(C)[C@@H]5CC[C@]43C)C2C1 (stereo partly specified) | 48.3%
4 | CN1CCN(c2ccc(/C=N/Nc3nc4ccccc4c(=O)n3-c3ccccc3)cc2)CC1 | 113%
5 | O=C(NCCCNc1cc(-c2cn(-c3ccccc3)nc2-c2cccc(O)c2)ccn1)Nc1cccc(C(F)(F)F)c1 | 24.7%
6 | NC(N)=Nc1ccc(Nc2cccc(Oc3ccc(Cl)c(C(F)(F)F)c3)c2)cn1 | -67.4% (active)
